Experimental data from paper PMC4336329 (PLoS ONE, 2015).
In all, about 310,000 compounds went through this assay and about 14,000 (4.5%) showed an effect of 50% or more. Effects have a minus sign here. The sample as a whole holds a higher share of strong results than the screen did.

target: human ether-à-go-go-related gene (hERG) potassium channel (human, UniProt Q12809); experiment: primary screen, population patch clamp on CHO cells stably expressing hERG; higher = less effect of the substance
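Also: peak tail current of the secondary pulse compared with the same well before compound.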

Chain of human ether-à-go-go-related gene (hERG) potassium channel (Q12809 whole entry, looked up): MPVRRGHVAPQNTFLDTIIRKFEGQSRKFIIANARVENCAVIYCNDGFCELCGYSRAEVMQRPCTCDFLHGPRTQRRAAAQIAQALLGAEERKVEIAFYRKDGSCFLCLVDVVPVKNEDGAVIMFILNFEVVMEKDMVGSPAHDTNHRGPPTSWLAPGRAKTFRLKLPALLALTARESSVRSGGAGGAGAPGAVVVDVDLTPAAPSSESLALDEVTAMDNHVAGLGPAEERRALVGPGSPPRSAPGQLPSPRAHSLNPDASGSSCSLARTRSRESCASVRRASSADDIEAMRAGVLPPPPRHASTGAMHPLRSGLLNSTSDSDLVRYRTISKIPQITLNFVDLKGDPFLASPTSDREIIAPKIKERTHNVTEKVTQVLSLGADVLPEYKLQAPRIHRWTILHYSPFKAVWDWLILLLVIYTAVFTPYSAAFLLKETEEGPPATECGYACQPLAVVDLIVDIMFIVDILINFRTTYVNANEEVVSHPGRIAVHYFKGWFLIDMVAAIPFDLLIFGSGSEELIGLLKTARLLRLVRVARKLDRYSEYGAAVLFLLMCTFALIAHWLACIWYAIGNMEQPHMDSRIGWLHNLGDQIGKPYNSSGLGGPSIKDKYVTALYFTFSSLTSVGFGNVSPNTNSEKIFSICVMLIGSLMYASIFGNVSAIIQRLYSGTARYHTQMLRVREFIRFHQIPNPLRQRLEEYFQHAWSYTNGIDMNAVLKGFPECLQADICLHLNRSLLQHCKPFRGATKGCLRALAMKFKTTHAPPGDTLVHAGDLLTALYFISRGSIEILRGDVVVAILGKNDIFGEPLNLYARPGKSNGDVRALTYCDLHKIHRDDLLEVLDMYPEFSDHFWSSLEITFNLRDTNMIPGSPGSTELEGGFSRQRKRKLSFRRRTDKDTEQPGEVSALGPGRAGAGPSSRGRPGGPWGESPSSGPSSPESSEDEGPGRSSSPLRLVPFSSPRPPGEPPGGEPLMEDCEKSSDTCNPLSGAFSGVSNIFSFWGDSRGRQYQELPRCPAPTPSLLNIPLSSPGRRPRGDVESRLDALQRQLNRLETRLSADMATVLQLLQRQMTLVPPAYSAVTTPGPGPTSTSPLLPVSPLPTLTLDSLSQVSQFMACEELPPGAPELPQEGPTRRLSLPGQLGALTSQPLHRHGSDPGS

Row | Compound | hERG current change (%, negative = inhibition) at 10uM [%]
1 | CCOc1ccc(OCCOCCN2CCOCC2)cc1.O=C(O)C(=O)O | 0.827
2 | Cl.O=C(CCN1CCCCCC1)Nc1cccc(F)c1 | -23.6
3 | O=C(NCCN1CCOCC1)[C@H](Cc1ccccc1)N1C(=O)c2ccccc2C1=O | -2.06
4 | CCOc1ccc(NC(=O)c2ccc(CN3CCc4ccccc4C3)cc2)cc1 | 0.805
5 | NNC(=O)CCN1CCN(Cc2ccccc2)CC1 | 17
6 | CCOc1ccc(CNc2ncc(-c3ccccc3)n2C)cc1 | -38.9
7 | O=C(c1cc(COc2ccc(F)c(F)c2)on1)N1CCN(C2CCCCC2)C(=O)C1 | -56.2
8 | COC(=O)C1=C(N)Oc2cc(C)n(C)c(=O)c2C1c1ccc(Cl)cc1 (centres unmarked) | 6.7
9 | COc1ccc(CCNC2CCC(c3ccccc3)CC2)cc1 (centres unmarked) | -70.8
10 | Cc1ccc(OCC(=O)Nc2ccc(C)c(S(=O)(=O)N3CCCCC3)c2)c([N+](=O)[O-])n1 | -45.4
11 | COc1ccc(CCC(C)NCc2ccccc2OC)cc1 (centres unmarked) | -40.4
12 | CCOC(=O)CNC(=S)N(Cc1cccs1)C1CCCC1 | -5.82
13 | Cc1[nH]n(-c2ccc([N+](=O)[O-])cc2)c(=O)c1C=NCC1CCCO1 (centres unmarked) | 0.91
14 | COc1ccc(/C=N/NC(=O)c2ccc(CN3c4cccc5cccc(c45)S3(=O)=O)cc2)cc1 | 4.03
15 | COc1ccccc1C(=O)C1CCCN(Cc2cccc3nccnc23)C1 (centres unmarked) | -67.4
16 | Cc1cc(C(=O)CSc2ncccn2)c(C)n1-c1cccc(F)c1 | -5.48
17 | COc1cccc(C2C(=O)c3ccccc3C2=O)c1 | 16.9
18 | Cc1ccc(S(=O)(=O)N(C)C)cc1NC(=S)N(CCC#N)Cc1cccnc1 | -10.3
19 | COc1ccccc1NC(=O)COC(=O)c1ccccc1C(=O)N1CCN(c2ccccc2)CC1 | -42.3
20 | O=[N+]([O-])c1ccc(Cc2cncc(O)c2)cc1 | -17.3

Row | Compound | hERG current change (%, negative = inhibition) at 10uM [%]
21 | COc1ccc(CN2CCN(Cc3ccco3)CC2)c(OC)c1.O=C(O)C(=O)O | -46.4
22 | O=C(CN1CCC(n2nnc3ccccc32)CC1)NCc1cccs1 | -60.2
23 | CCOC(=O)c1ccc(NC(=O)CC2C(=O)N(c3ccc(F)cc3)C(=O)N2CCC(C)C)cc1 (centres unmarked) | -8.43
24 | C=CCNC(=O)CC(=O)N/N=C/c1ccc(F)cc1 | -3.54
25 | COc1ccc(CNC(=O)C2(CC3CC(c4ccccc4)=NO3)CCN(C(=O)OC(C)(C)C)CC2)cc1 (centres unmarked) | -30.5
26 | O=C(CN1CCN(CC(=O)Nc2ccccc2Cl)CC1)Nc1ccc(F)c(F)c1 | -78.2
27 | CN1CCN(CCC(=O)Nc2ccc(OCc3ccccc3)cc2)CC1 | -41.6
28 | CC(C)CC(=O)Nc1c(C(=O)N2CCN(Cc3ccccc3)CC2)oc2ccccc12 | -20.9
29 | Cn1c(CNC(=O)c2cccs2)n[nH]c1=S | 18.1
30 | O=C(NC1CCCN(Cc2ccc(Cl)cc2)C1)c1ccccc1C(F)(F)F (centres unmarked) | -16.9
31 | CN(c1ccccc1)S(=O)(=O)c1cc(C(=O)OCC(=O)N2CCN(C(=O)c3ccco3)CC2)ccc1Cl | -68.3
32 | Cc1cc2c(cc1S(=O)(=O)CCC(=O)NC1CCCCC1C)OCC(=O)N2 (centres unmarked) | -53
33 | Cc1nn(-c2ccc(F)cc2)c(C)c1CN1CCN(Cc2ccccc2)C(CCO)C1 (centres unmarked) | -44.2
34 | CC(C)NS(=O)(=O)c1ccc(NC(=O)NC2CCCCC2)cc1 | 1.79
35 | O=[N+]([O-])c1ccc(C2=CSC3=NCCN23)cc1 | -32.9
36 | NC(=O)CC(NC(=O)Cc1ccc(Br)cc1)c1ccc(NC2CCN(Cc3ccccc3)CC2)c([N+](=O)[O-])c1 (centres unmarked) | -45.8
37 | COc1cc(C)c(Br)cc1S(=O)(=O)NCCN1CCOCC1 | 12.5
38 | COc1ccc(C(C)=O)cc1COC(=O)c1ccc(C)c(S(=O)(=O)N2CCOCC2)c1 | -19.8
39 | O=C(CN1CCN(C(=O)N2CCCCC2)CC1)Nc1ccc(F)cc1 | -74.9
40 | Cc1ccc2[nH]c(=O)c(-c3nc4ccccn4c3NCc3ccco3)cc2c1 | -12.3

Row | Compound | hERG current change (%, negative = inhibition) at 10uM [%]
41 | Cl.N=C(c1cccc([N+](=O)[O-])c1)N1CCCCCC1 | 2.26
42 | Cc1cccc(NC(=O)c2cc(-c3ccco3)nc3ccccc23)n1 | 4.05
43 | COc1ccc(-c2nc3c(=O)n(C)c(=O)[nH]c3n2CCc2ccccc2)cc1 | 22.1
44 | COc1ccc(CCNC(=O)C2CC(c3ccc([N+](=O)[O-])cc3)=NO2)cc1 (centres unmarked) | -61.6
45 | COc1cccc(CC2(CO)CCCN(Cc3ccc(CO)o3)C2)c1 (centres unmarked) | -7.04
46 | CCOc1ccc2ncc(C(=O)c3ccc(OC)cc3)c(N3CCN(CC)CC3)c2c1 | -74.5
47 | O=C(Cn1nnc(-c2ccccc2F)n1)OCC(=O)c1ccccc1 | 10.9
48 | COc1cc(C(=O)N/N=C/c2coc3ccc(Cl)cc3c2=O)ccc1O | 14.2
49 | Cc1oc(-c2cccs2)nc1CN1CCC(CO)(CCOc2ccccc2)CC1 | -67
50 | O=c1[nH]c(/C=C\c2ccccc2F)nc(O)c1[N+](=O)[O-] | 17.5
51 | CCN1CCN(c2nc(N)c([N+](=O)[O-])c(Nc3ccc(C)c(C)c3)n2)CC1 | -6.91
52 | O=C(CN1C(=O)NC2(CCCCCCC2)C1=O)Nc1ccc(Br)cc1 | 5.19
53 | O=C(Nc1ccc(Br)cc1)Nc1ccccc1Cl | 19.7
54 | CC(C)(C)c1ccc(OCCNC(=S)NC(=O)c2cccnc2)cc1 | -16.3
55 | COc1cccc(N2CCN(C(=O)C3CCCN(S(=O)(=O)c4cnc[nH]4)C3)CC2)c1 (centres unmarked) | 17.4
56 | CCCc1nnc(SCC(=O)Nc2ccc(OCC)cc2)n1N | -3.79
57 | O=C(NCc1ccc2c(c1)OCO2)C1CCC(=O)N1C1CCCCC1 (centres unmarked) | -9.26
58 | CCOC(=O)C1CCCN(C(=O)c2ccc(CNc3c(N4CCC(C)CC4)c(=O)c3=O)cc2)C1 (centres unmarked) | 5.83
59 | CCN(CC)CCNC(=O)c1c(C)n(-c2ccccc2)c2cc(Br)c(OC)cc12 | -51.5
